Bioassay records (PubChem BioAssay)
The list is not random: actives were taken first. Their share in the collection is about 19%.
TDP1 cell CPT = growth inhibition of DT40 Tdp1-/-;hTDP1 cells with camptothecin (screen for TDP1 inhibitors). 12% of 420,000 active. Potency, µM (titrated, usually from 46.2 µM), hits mostly inhibitors. chicken DT40 Tdp1-/-;hTDP1 cells + 20 nM CPT, ATP luminescence, 48 h; note: nearly all actives have a fitted effect of over 55% in size
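Chicken DT40 Tdp1-/- cells stably complemented with human TDP1 were seeded at 400 cells/well in medium containing 20 nM camptothecin, exposed to pin-transferred compounds, and grown at 37 °C for at least 48 hr. Viability was read as ATP luminescence.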
RORgamma inh = blocks mouse ROR gamma transcriptional activity. Drosophila S2 Gal4-RORgamma UAS-luciferase reporter, 20 h. 5.4% of 310,000 active. Potency, µM (doses to about 53.6 µM), hits mostly inhibitors; note: nearly all actives have a fitted effect of over 60% in size
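Schneider cells (Drosophila), stable Gal4 DBD–ROR gamma + UAS-luc; 1 hr cmpd preincubation; Cu2+ induction 700 uM final; 20 hr ambient; luminescence.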
VP16 counter = Gal4-VP16 reporter inhibition counter-screen; Drosophila S2 Gal4-VP16 UAS-luciferase, luminescence, 20 h; Potency, µM (top dose mostly 53.6 µM), usual class: inhibitors; 3.5% of 310,000 active;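 note: Gal4-VP16 expression switched on by copper sulfate through the metallothionein promoter; nearly all actives have a fitted effect of over 50% in size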
TDP1 inh = inhibitors of human tyrosyl-DNA phosphodiesterase TDP1. recombinant TDP1, AlphaScreen DNA substrate cleavage. Potency, µM (doses to about 130 µM), most hits filed as inhibitors. 0.28% of 350,000 active. AID 485290. Q9NUW8; note: nearly all actives have a fitted effect of over 40% in size
Target sequence (Q9NUW8 whole entry, looked up): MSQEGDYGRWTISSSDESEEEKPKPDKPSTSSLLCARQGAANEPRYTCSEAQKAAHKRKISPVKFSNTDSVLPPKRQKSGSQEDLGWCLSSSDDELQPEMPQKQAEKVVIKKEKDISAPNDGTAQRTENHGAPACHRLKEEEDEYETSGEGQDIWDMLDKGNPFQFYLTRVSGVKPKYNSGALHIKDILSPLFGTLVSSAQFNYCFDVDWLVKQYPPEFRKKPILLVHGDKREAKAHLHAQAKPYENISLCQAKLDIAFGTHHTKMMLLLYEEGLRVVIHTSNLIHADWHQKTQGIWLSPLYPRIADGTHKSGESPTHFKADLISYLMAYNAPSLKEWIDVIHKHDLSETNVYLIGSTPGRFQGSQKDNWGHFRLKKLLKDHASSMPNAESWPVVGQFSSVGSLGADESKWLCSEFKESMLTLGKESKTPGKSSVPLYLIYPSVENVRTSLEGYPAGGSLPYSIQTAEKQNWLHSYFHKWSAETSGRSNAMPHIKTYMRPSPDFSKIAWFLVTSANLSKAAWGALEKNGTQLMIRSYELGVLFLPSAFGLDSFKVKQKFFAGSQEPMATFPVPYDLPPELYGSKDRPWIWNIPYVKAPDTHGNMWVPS
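Tdp1 1 nM final; 15 min RT w/ cpd; substrate 15 nM, 5 min; beads 10 ug/ml, 10 min; AlphaScreen read. Neg ctrl: no enzyme.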
TDP1 cell noCPT = qHTS for Inhibitors of human tyrosyl-DNA phosphodiesterase 1 (TDP1): qHTS in cells in absence of CPT | DT40 Tdp1-/- hTDP1 cells, no CPT, ATP luminescence, 48 h | Potency, µM (top dose mostly 46.2 µM), usual class: inhibitors | 15% of 420,000 active; note: nearly all actives have a fitted effect of over 55% in size
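Cells were dispensed at 400 per well, compounds added by pin tool, plates incubated ≥48 hr at 37 °C, then CellTiter-Glo added for 30 min at room temperature before luminescence reading. Line: DT40 Tdp1-/- complemented with hTDP1; camptothecin omitted.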
Each line names hits and unclear results; the compound was inactive in the other large screens. Calls come from the whole dose curve; as a rule, active = well fitted curve in the direction sought with a large enough effect; inconclusive = small, poorly fitted or top-dose-only effect, or another doubt; inactive = no such curve, though single readings can be large; an effect the other way counts as inactive or inconclusive.

CC1CCCCN1c1nc(-c2ccc(C(C)(C)C)cc2)nc2ccccc12 (configuration not stated)	TDP1 cell CPT inconclusive, TDP1 cell noCPT inconclusive (no result: RORgamma inh, VP16 counter)
Cn1ncc2c(NNC(=O)c3ccccc3Cl)ncnc21	RORgamma inh 1µM, VP16 counter inconclusive
C=CCOc1c(Br)cc(CNn2nnnc2N)cc1OC	TDP1 cell noCPT 7.3µM
COc1cc(/C=C/C(=O)OCc2csc(CC(=O)Nc3ccc(C)cc3)n2)ccc1OCC#N	none (no result: RORgamma inh, VP16 counter)
CCN(CC)S(=O)(=O)c1cccc(C(=O)N/N=C(\C)c2ccc(O)cc2O)c1	TDP1 cell CPT 4.61µM, RORgamma inh 12.6µM, TDP1 cell noCPT 6.51µM
COc1cccc(NC(=O)C(=O)N/N=C/c2ccc3c(c2)OCO3)c1	none
CCC(=O)Nc1ccc(S(=O)(=O)N2CCOCC2)cc1	none
Nc1c(C(=O)N2CCOCC2)sc2nc3c(cc12)CCCC3	RORgamma inh 10µM, VP16 counter inconclusive, TDP1 cell noCPT inconclusive
CC1Cc2ccccc2N1C(=O)CSc1nnc2c(n1)[nH]c1ccccc12 (configuration not stated)	TDP1 cell CPT inconclusive, TDP1 cell noCPT 21µM
O=S(=O)(c1ccc(Cl)cc1)N1CCN(C(=S)Nc2ccc(F)c(Cl)c2)CC1	TDP1 cell CPT inconclusive, RORgamma inh inconclusive, VP16 counter inconclusive, TDP1 cell noCPT inconclusive
Cc1cc(C)nc(SCNC(=O)c2ccccc2)n1	RORgamma inh 2.8µM, VP16 counter 4µM
CCN(CC)S(=O)(=O)c1cccc(C(=O)c2c(C)cc3ccccn23)c1	TDP1 cell CPT inconclusive, TDP1 cell noCPT 21µM
O=C(NNC(=O)c1cccs1)c1ccc2ccccc2c1	none
Cc1noc(-c2ccccc2OC(=O)c2ccccc2)n1	none
O=C(CSc1nnc(SCc2ccc(Cl)cc2)s1)N/N=C/c1c[nH]c2ccccc12	TDP1 cell CPT inconclusive, RORgamma inh 11µM, VP16 counter 8.9µM, TDP1 inh 22µM, TDP1 cell noCPT inconclusive
COc1ccccc1C(=O)NCC(=O)Nc1ccccc1	TDP1 cell CPT inconclusive
O=C(NC1CCCCC1)C(C1CC1)n1c(=O)c(-c2ccco2)nc2ccccc21 (configuration not stated)	TDP1 cell CPT inconclusive, TDP1 cell noCPT 10µM (no result: RORgamma inh, VP16 counter, TDP1 inh)
Cc1ccc(-n2ncc3c(NNC(=O)c4ccco4)ncnc32)cc1C	TDP1 cell CPT inconclusive, RORgamma inh 3.5µM, VP16 counter 7.1µM, TDP1 cell noCPT inconclusive
O=C1CNC(=S)N1c1nc2ccccc2s1	RORgamma inh 0.79µM, VP16 counter 5.6µM (no result: TDP1 inh)
CCOc1ccc(N(CC(=O)Nc2ccc(F)c(F)c2)S(=O)(=O)c2c(C)noc2C)cc1	TDP1 cell CPT inconclusive, TDP1 cell noCPT inconclusive
CCC1(C)Cc2c(sc3nc4n(c(=O)c23)CCS4)CO1 (configuration not stated)	TDP1 cell noCPT inconclusive
CCC(C)(C(=O)NC1CCCCC1)N(C(=O)CNC(=O)c1ccccc1)c1c(C)n(C)n(-c2ccccc2)c1=O (configuration not stated)	none
CCO[C@@H]1OC(C(=O)N2CCCCCCC2)=C[C@H](c2ccc(C(F)(F)F)cc2)[C@H]1CCCO	TDP1 cell CPT inconclusive, TDP1 cell noCPT 23µM
O=C(Cn1c(=O)n(Cc2ccccc2)c(=O)c2sc3ccccc3c21)Nc1ccccc1	TDP1 cell CPT inconclusive, TDP1 cell noCPT inconclusive (no result: RORgamma inh, VP16 counter)
Cc1ccc(-n2[nH]c(C)c(/C=N/NC(=O)c3ccc([N+](=O)[O-])cc3)c2=O)c(C)c1	RORgamma inh 1.78µM, VP16 counter 5.01µM (no result: TDP1 cell CPT, TDP1 cell noCPT)
O=C(Nc1ccc(S(=O)(=O)N2CCOCC2)cc1)c1cc([N+](=O)[O-])ccc1Cl	TDP1 cell CPT 16.4µM, TDP1 cell noCPT inconclusive
Cc1ccc(Cl)cc1N1CCN(C(=O)c2noc3c2CCCC3)CC1	TDP1 cell CPT 12µM, TDP1 cell noCPT inconclusive (no result: RORgamma inh, VP16 counter)
O=C(c1ccc(CS(=O)Cc2ccc(Cl)cc2)o1)N1CCN(c2ccc(F)cc2)CC1 (configuration not stated)	TDP1 cell CPT inconclusive
CCOc1ccccc1NC(=O)C1=C(C)NC(=S)NC1c1cccs1 (configuration not stated)	TDP1 cell CPT inconclusive, RORgamma inh 6.3µM, VP16 counter 20µM, TDP1 cell noCPT inconclusive
CC1CCCCN1CCNC(=O)c1ccc2c(=O)n(CCc3ccccc3)c(=O)[nH]c2c1 (configuration not stated)	TDP1 cell CPT inconclusive, TDP1 cell noCPT inconclusive
C=CCC1(CC=C)CCCN1C(=O)C1CCC(=O)N(CCc2ccc(Cl)cc2)C1 (configuration not stated)	TDP1 cell CPT 18.4µM, RORgamma inh inconclusive, TDP1 cell noCPT 13µM
Cc1ccc(Cl)cc1N1CCN(C(=O)COc2ccc3c(c2)CCC3)CC1	TDP1 cell noCPT 21µM
O=C(NCCc1ccccc1Cl)c1sc2ncccc2c1-n1cccc1	TDP1 cell CPT 23µM, TDP1 cell noCPT inconclusive (no result: RORgamma inh, VP16 counter)
COCCCn1c(=S)[nH]c2ccc(N3CCOCC3)cc2c1=O	RORgamma inh inconclusive, VP16 counter inconclusive
Cc1nc(NC(=O)c2ccco2)sc1C(=O)O	TDP1 cell CPT 6.51µM, RORgamma inh 7.08µM, VP16 counter 11.2µM, TDP1 cell noCPT 10.3µM (no result: TDP1 inh)
CNC(=O)c1cc2c(cn1)[nH]c1ccccc12	TDP1 cell CPT inconclusive, TDP1 cell noCPT inconclusive
O=C(CC(=O)N/N=C/c1c(F)cccc1Cl)NCCc1ccccc1	none
Cc1ccc(N(C)C(=O)C2CCCN(c3ncnc4c3nc3n4CCCCC3)C2)cc1C (configuration not stated)	TDP1 cell CPT inconclusive, TDP1 cell noCPT 9.2µM (no result: RORgamma inh, VP16 counter)
O=C(CNS(=O)(=O)c1ccc(F)cc1)N1CCN(c2ccc(F)cc2)CC1	TDP1 cell CPT inconclusive
O=C(Nc1ccc(S(=O)(=O)N2CCOCC2)cc1)c1ccc(Cl)c([N+](=O)[O-])c1	TDP1 cell CPT 13µM, TDP1 cell noCPT 13µM (no result: RORgamma inh, VP16 counter, TDP1 inh)
CCOC(=O)c1c(NC(=O)C(C)Oc2ccc(Cl)c(C)c2)sc2c1CCCC2 (configuration not stated)	TDP1 cell noCPT inconclusive (no result: RORgamma inh, VP16 counter)
COc1ccc2c(=O)c3c(=O)n(CCc4ccccc4)c(C(C)C)nc3oc2c1	TDP1 cell CPT 26µM, TDP1 cell noCPT 15µM
CC1CCCCC1NC(=O)CN1C(=O)NC(C)(c2ccc(OC(F)F)cc2)C1=O (configuration not stated)	TDP1 cell CPT inconclusive
COc1ccc(Cl)cc1C(Nc1cccnc1)c1ccc2cccnc2c1O (configuration not stated)	TDP1 cell CPT inconclusive, RORgamma inh 1.12µM, VP16 counter 2.24µM, TDP1 cell noCPT inconclusive (no result: TDP1 inh)
CCc1cccc(C)c1NC(=O)C1CCN(S(=O)(=O)c2cccc3nonc23)CC1	none (no result: RORgamma inh, VP16 counter)
CCCCc1ccc(NC(=S)Nc2cccnc2)cc1	RORgamma inh 13µM, VP16 counter 13µM
Cc1nc(SCC(=O)c2c(C)[nH]c3ccccc23)c2c(=O)n(C)c(=O)n(CC(C)C)c2n1	none (no result: TDP1 cell CPT, TDP1 cell noCPT)
O=c1[nH]c2ccccc2cc1CN(Cc1cccnc1)S(=O)(=O)c1ccc(Cl)cc1	TDP1 cell CPT inconclusive, TDP1 cell noCPT 26µM
